This is an account of results in paper PMC5540273 (PLoS ONE, 2017).

Among the test systems are PRKCI; PRKCQ; PRKD1; PRKD2; PRKD3; PRKG1; PRKG2; PRKX; PRP4; QSK; RAF1; RET; RIOK1; RIOK2; RIOK3; RIPK1; RIPK2; RIPK4.
Conditions in all cases: concentration: 1 μM, replicates: in singlicate; n = 1
A further experiment concerns T1, PRKR.
T1 construct: gene EIF2AK2

The next experiment has as its system T2, PYK2.
T2 construct: gene PTK2B
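Also: KINOMEscan kinase panel screen.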

As to `COc1ccc(Nc2nccc(N3CCC(NC(=O)Nc4cccc(C(C)=O)c4)C3)n2)cc1` (stereo not drawn) [GSK1379731], the “%Inh” value in the experiment on PRKCI is on record as 18%; in the experiment with PRKCQ it was 18%; with PRKD1, 0%; in the experiment on PRKD2, 11%; in the experiment on PRKD3 it was 7%; in the experiment on PRKG1 it was 0%. Also, the “%Inh” value in the experiment on PRKG2 was determined as 0%; in the experiment on PRKR, 0%; with PRKX, 24%; in the experiment with PRP4 it was 0%; with PYK2 it was 0%; in the experiment with QSK, 0%. Further, the “%Inh” value turned out to be 0% with RAF1; 0% in the experiment with RET; 42% in the experiment on RIOK1; 0% with RIOK2; 24% in the experiment on RIOK3; 0% in the experiment on RIPK1. Also, the “%Inh” value with RIPK2 worked out at 39%; with RIPK4, 0%.

For the molecule `CN1c2ccc(NCc3ccc(F)cc3)cc2-c2c(cnn2C)S1(=O)=O`, the “%Inh” value in the experiment with PRKCI was 29%; in the experiment with PRKCQ, 12%; with PRKD1, 13%; with PRKD2, 1%; with PRKD3 it was 0%; with PRKG1, 0%. The “%Inh” value was 7% in the experiment with PRKG2; 0% in the experiment on PRKR; 0% with PRKX; 33% in the experiment with PRP4; 0% in the experiment with PYK2; 10% in the experiment on QSK. The “%Inh” value in the experiment with RAF1 is 1%; in the experiment on RET, 0%; in the experiment on RIOK1, 10%; in the experiment on RIOK2, 0%; in the experiment with RIOK3 it was 0%; in the experiment on RIPK1 it was 3%. The “%Inh” value with RIPK2 and in the experiment with RIPK4 was 0% each time.

With `COc1ccc(Nc2ncc(C#N)c(Nc3ccccc3C(N)=O)n2)cc1N1CCN(C)CC1.Cl` [GSK1558669], the “%Inh” value was 96.6% in the experiment with PRKCI; 96.5% in the experiment on PRKCQ; 93.1% with PRKD1; 89% in the experiment on PRKD2; 99% in the experiment with PRKD3; 76% in the experiment on PRKG1. Moreover, the “%Inh” value in the experiment with PRKG2 was 54%; with PRKR, 87%; in the experiment with PRKX it was 52%; in the experiment on PRP4, 79%; in the experiment on PYK2, 99.2%; in the experiment with QSK, 94.7%. Also, the “%Inh” value in the experiment on RAF1 is recorded as 32%; with RET it was 99.9%; with RIOK1 it was 100%; in the experiment with RIOK2, 98.7%; with RIOK3, 79%; in the experiment on RIPK1 it was 74%. Further, the “%Inh” value in the experiment with RIPK2 came to 76%; in the experiment on RIPK4 it was 98.9%.

For `NS(=O)(=O)CCc1cccc(Nc2nccc(-c3c(-c4cccc(NC(=O)c5c(F)cccc5F)c4)nn4ccccc34)n2)c1` [GSK336735], the “%Inh” value is given as 11% in the experiment with PRKCI; 55% in the experiment with PRKCQ; 40% in the experiment with PRKD1; 12% in the experiment on PRKD2; 56% in the experiment on PRKD3; 2% with PRKG1. In addition, the “%Inh” value with PRKG2 was 0%; in the experiment with PRKR it was 0%; in the experiment on PRKX, 13%; in the experiment on PRP4, 18%; with PYK2, 29%; in the experiment with QSK it was 0%. The “%Inh” value was determined as 92.8% with RAF1; 99.9% with RET; 38% in the experiment with RIOK1; 17% in the experiment with RIOK2; 26% in the experiment with RIOK3; 10% in the experiment on RIPK1. Moreover, the “%Inh” value in the experiment on RIPK2 was found to be 97.9%; with RIPK4, 4%.

Turning to `CCCCCc1nc2c(N)ncnc2n1CCCCC` [SKF-97255], the “%Inh” value in the experiment with PRKCI turned out to be 8%; in the experiment on PRKCQ it was 0%; in the experiment on PRKD1, 0%; with PRKD2, 0%; in the experiment on PRKD3, 0%; with PRKG1, 0%. The “%Inh” value in the experiment with PRKG2 turned out to be 0%; with PRKR, 0%; in the experiment with PRKX, 0%; with PRP4, 3%; in the experiment with PYK2, 21%; in the experiment on QSK it was 7%. Moreover, the “%Inh” value in the experiment on RAF1 came to 11%; in the experiment on RET, 0%; in the experiment with RIOK1 it was 0%; with RIOK2, 0%; with RIOK3 it was 0%; in the experiment with RIPK1, 0%. In addition, the entries for the “%Inh” value in the experiment with RIPK2 and with RIPK4 were 22% and 7%, respectively.

Take `CC(C)Oc1ccc2c(-c3ccnc(Nc4ccc(N5CCN(C)CC5)cc4)n3)cnn2n1` [GW696155]: the “%Inh” value with PRKCI is recorded as 26%; in the experiment with PRKCQ, 0%; with PRKD1, 86%; with PRKD2 it was 97.6%; in the experiment on PRKD3 it was 100%; in the experiment on PRKG1 it was 0%. Moreover, the “%Inh” value in the experiment on PRKG2 worked out at 4%; in the experiment on PRKR, 92.2%; in the experiment on PRKX it was 0%; in the experiment on PRP4 it was 95%; with PYK2, 42%; with QSK, 23%. Further, the “%Inh” value in the experiment on RAF1 came out at 0%; in the experiment on RET, 56%; in the experiment with RIOK1, 99.9%; in the experiment on RIOK2 it was 90%; with RIOK3 it was 95.4%; with RIPK1, 40%. Besides, the “%Inh” value amounted to 15% in the experiment on RIPK2 and 27% with RIPK4.
